# Laboratory results as given in PubChem BioAssay (EPA / NIEHS).
# Where “and” joins values, the source holds several entries; their conditions need not be identical. Equal values may be shown once. Some structures have more than one record in an assay (separate samples or runs), and their calls can disagree. Calls of active or inactive are those of the source. Rule for the calls: active = hit-call score of the fitted dose curve at least 0.9, where 1 is the maximum; inactive = score below 0.9.
# Read-out: Eotaxin 3, CCL26 (gene 10344)
# Test: BSK_BF4T_Eotaxin3: BioMAP Diversity Plus: BF4T Assay for Eotaxin 3 Biomarker Activity (AID 2284258)
# Settings: primary human bronchial epithelial cells with fibroblasts
# Procedure: BSK_BF4T is a cell-based, multiplexed-readout assay that uses bronchial epithelial cells and dermal fibroblasts, a human vascular primary cell, with measurements taken at 24 hours after chemical dosing in a microplate: 96-well plate.BSK_BF4T_Eotaxin3 is an assay component measured in the BSK_BF4T assay. It measures Eotaxin-3 antibody related to regulation of gene expression using ELISA technology.Data from the assay component BSK_BF4T_Eotaxin3 was analyzed at the endpoint, BSK_BF4T_Eotaxin3, in the positive analysis fitting direction relative to DMSO as the negative control and baseline of activity. Using a type of binding reporter, gain or loss-of-signal activity can be used to understand protein changes. To generalize the intended target to other relatable targets, this assay endpoint is annotated to the 'cytokine' intended target family, where the subfamily is 'chemotactic factor'.
# The levels of cell surface (or secreted, indicated by the prefix "s") biomarker endpoints were measured by ELISA. Overt cytotoxicity to cells in confluent adherent cultures (all systems other than the BT system) was assessed by measuring total protein levels using sulforhodamine B (SRB) staining in parallel cultures at the time of biomarker measurements, indicated as SRB endpoints. For proliferation assays for adherent cell types, individual cell types are cultured at sub-confluence and relative cell numbers quantified by SRB staining at time points optimized for each system (48 h: 3C and CASM3C systems; 72 h: BT and HDF3CGF systems; 96 h: SAg system). SRB was performed by staining cells with 0.1% SRB after fixation with 10% TCA and reading wells at 560 nm.Viability and proliferation of PBMC (T cells) was quantified by Alamar Blue reduction for the SAg and BT systems. For PBMC viability (referred to as PBMC Cytotoxicity within the assay endpoint names), cells were plated (75,000/well in a 96-well plate) and then chemical samples added for 1 h before addition of activators, SEB and TSST-1 (20 ng/mL final concentration each). Cells were incubated for 90 h. Then, Alamar Blue (20 uL/well) (Invitrogen, Cat DAL1100) was added for 6 h, and the plates were read with a fluorescence microplate reader at 546/580 nm (excitation/emission). For PBMC proliferation, cells were plated and activated as above but incubated for only 16 h prior to addition of Alamar Blue. Plates were read after 6 h.
SMILES,AC50,outcome
O=C(O)CCC(F)(F)C(F)(F)C(F)(F)C(F)(F)C(F)(F)C(F)(F)C(F)(F)F,726 nM (active),inactive
FC(F)(F)C(F)(F)C(F)(F)C(F)(F)C(F)(F)C(F)(F)CC[Si](Cl)(Cl)Cl,,inactive
CCOC(=O)CC(=O)C(F)(F)C(F)(F)F,,inactive
O=S(=O)(O)CCC(F)(F)C(F)(F)C(F)(F)C(F)(F)C(F)(F)C(F)(F)C(F)(F)C(F)(F)F,15.1 µM (active) and 8.3 µM (active),
NC(=O)C(F)(F)C(F)(F)C(F)(F)C(F)F,,inactive
O=C(O)C(F)(F)C(F)(F)C(F)(F)OC(F)(F)F,,inactive
O=C(O)C(F)(F)C(F)(F)C(F)(F)C(F)(F)C(F)(F)C(F)(F)C(F)F,,inactive
OC(O)C(F)(F)C(F)(F)F,,inactive
O=S(=O)(O)CCC(F)(F)C(F)(F)C(F)(F)C(F)(F)F,,inactive
O=C(O)C(F)(F)OC(F)(F)C(F)(F)OC(F)(F)C(F)(F)OC(F)(F)F,,inactive
NC(=O)C(F)(F)C(F)(F)C(F)(F)C(F)(F)C(N)=O,,inactive
C=CC(=O)OCC(F)(F)C(F)(F)C(F)(F)COC(=O)C=C,14.8 µM (active) and 17 µM (active),
O=C(O)C(F)(F)C(F)(F)C(F)(F)C(=O)O,,inactive
O=C(Cl)C(F)(F)C(F)(F)C(F)(F)C(F)(F)C(F)(F)C(F)(F)F,,inactive
OCC(O)CC(F)(F)C(F)(F)C(F)(F)C(F)(F)F (stereo not given),,inactive
CN(C(=O)C(F)(F)C(F)(F)C(F)(F)F)[Si](C)(C)C,,inactive
OCC(O)CC(F)(F)C(F)(F)C(F)(F)C(F)(F)C(F)(F)C(F)(F)C(F)(F)C(F)(F)F (stereo not given),,inactive
C[Si](Cl)(Cl)CCC(F)(F)C(F)(F)C(F)(F)C(F)(F)C(F)(F)C(F)(F)F,,inactive
O=C(O)CCC(F)(F)C(F)(F)C(F)(F)F,,inactive
OCCCC(F)(F)C(F)(F)C(F)(F)C(F)(F)C(F)(F)C(F)(F)C(F)(F)C(F)(F)F,24.7 µM (active) and 24.9 µM (active),

SMILES,AC50,outcome
C=C(C)C(=O)OCC(F)(F)C(F)(F)C(F)(F)C(F)F,,inactive
O=S(=O)(OCC(F)(F)F)C(F)(F)C(F)(F)C(F)(F)C(F)(F)F,,inactive
CCN(CCO)S(=O)(=O)C(F)(F)C(F)(F)C(F)(F)C(F)(F)C(F)(F)C(F)(F)C(F)(F)C(F)(F)F,,inactive
NS(=O)(=O)C(F)(F)C(F)(F)C(F)(F)C(F)(F)C(F)(F)C(F)(F)F,,inactive
OCC(F)(F)C(F)(F)C(F)(F)C(F)(F)C(F)(F)C(F)(F)C(F)(F)C(F)(F)CO,15.3 µM (active) and 16.6 µM (active),
NC(O)(C(F)(F)F)C(F)(F)F,,inactive
FC(F)(F)C(F)(F)C(F)(F)C(F)(F)C(F)(F)C(F)(F)C(F)(F)CCI,,inactive
COC(F)(C(F)F)C(F)(F)F (stereo not given),,inactive
OCCCCC(F)(F)C(F)(F)C(F)(F)C(F)(F)F,,inactive
C=CC(=O)OCCC(F)(F)C(F)(F)C(F)(F)C(F)(F)F,,inactive
NC(=O)C(F)(F)C(F)(F)C(F)(F)C(F)(F)C(F)(F)C(F)(F)C(F)(F)F,,inactive
CO[Si](C)(CCC(F)(F)C(F)(F)C(F)(F)C(F)(F)C(F)(F)C(F)(F)F)OC,,inactive
OCC(F)(F)C(F)(F)C(F)(F)C(F)(F)C(F)(F)C(F)(F)CO,,inactive
O=C(F)C1(F)C(F)(F)C(F)(F)C(F)(F)C(F)(F)C1(F)F,,inactive
NCC(F)(F)C(F)(F)C(F)(F)C(F)(F)C(F)(F)C(F)(F)C(F)(F)C(F)(F)F,,inactive
CNS(=O)(=O)C(F)(F)C(F)(F)C(F)(F)C(F)(F)C(F)(F)C(F)(F)C(F)(F)C(F)(F)F,3.88 µM (active) and 220 nM (active),
O=C(O)C(F)(F)C(F)(F)C(F)(F)OC(F)(C(F)(F)F)C(F)(F)F,,inactive
NC(=O)C(F)(F)C(F)(F)C(F)(F)F,,inactive
FC(F)(F)C(F)(F)C(F)(F)CC1CO1 (stereo not given),,inactive
